This is a sample that favours compounds with a hit; in the whole collection about 1.6% have one here.
Pemphigus Ab inh = blocks pemphigus antibody binding to human desmoglein-3 | 0.48% of 310,000 active | binding (percent of control), % at 10 µM | P32926 | AID 588358 | DSG3-coupled beads, scFv-anti-DSG3-GFP binding, flow cytometry; hits give low values;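 active = binding more than 3 SD below its plate's average and above zero; inconclusive = below that plate limit but binding exactly zero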;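 also: hits lower antibody fragment binding to DSG3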
Target sequence (P32926 whole entry, looked up, the tested form may be a part): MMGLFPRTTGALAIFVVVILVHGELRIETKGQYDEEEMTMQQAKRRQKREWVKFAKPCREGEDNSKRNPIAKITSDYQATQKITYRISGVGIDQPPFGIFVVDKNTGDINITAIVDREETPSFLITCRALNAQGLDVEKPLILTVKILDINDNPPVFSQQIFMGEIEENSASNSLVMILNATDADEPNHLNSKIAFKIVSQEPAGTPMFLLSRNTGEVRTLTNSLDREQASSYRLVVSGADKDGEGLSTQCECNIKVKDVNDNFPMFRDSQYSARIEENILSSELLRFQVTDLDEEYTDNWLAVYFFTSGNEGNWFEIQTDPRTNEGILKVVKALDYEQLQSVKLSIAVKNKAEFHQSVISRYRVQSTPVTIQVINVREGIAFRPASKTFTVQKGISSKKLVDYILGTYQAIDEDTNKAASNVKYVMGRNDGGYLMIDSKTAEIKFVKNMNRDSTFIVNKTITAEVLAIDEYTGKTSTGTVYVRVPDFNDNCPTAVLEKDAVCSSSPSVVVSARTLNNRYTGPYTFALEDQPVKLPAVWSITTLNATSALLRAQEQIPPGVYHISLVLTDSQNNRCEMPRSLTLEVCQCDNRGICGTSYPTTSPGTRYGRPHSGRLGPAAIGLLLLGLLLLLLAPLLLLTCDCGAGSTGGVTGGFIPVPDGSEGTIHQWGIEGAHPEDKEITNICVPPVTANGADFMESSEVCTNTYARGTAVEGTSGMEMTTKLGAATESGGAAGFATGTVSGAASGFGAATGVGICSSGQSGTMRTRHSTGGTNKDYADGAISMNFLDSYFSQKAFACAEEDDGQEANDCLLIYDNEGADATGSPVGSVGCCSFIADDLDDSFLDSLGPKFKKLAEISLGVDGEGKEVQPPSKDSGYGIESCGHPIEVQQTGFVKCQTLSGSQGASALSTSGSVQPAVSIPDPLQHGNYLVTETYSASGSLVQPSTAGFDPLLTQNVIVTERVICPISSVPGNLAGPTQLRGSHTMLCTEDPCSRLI
VLA-4 inh = inhibition in a human VLA-4 binding assay; P13612; VLA-4 expressing cells, ligand binding flow cytometry; inhibition, % (about 7 µM as worked out from the volumes in the protocol); 0.2% of 330,000 active; in the data active = inhibition above about 50%
JMJD2C inh = human JMJD2C demethylase inhibition | Q9H3R0 | GST-JMJD2C(1-420) H3K9me3 demethylation, DELFIA europium | inhibition, % at 2.35 µM | 0.069% of 330,000 active | AID 2099;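 active = more than half of a compound's replicate wells show inhibition beyond 50%, single wells judged on their own value; inconclusive = some, but no more than half, of replicates pass 50% inhibition; inactive = no replicate passes 50% inhibition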;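 also: signal counts dimethyl H3K9 product captured on neutravidin plate; 0% = median of DMSO wells and 100% = 0.3 times that DMSO median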
PREPL inhibitor = human PREPL enzyme inhibition; Q4J6C6; recombinant PREPL, fluorescence polarization activity-based probe; inhibition, % at 5.96 µM; 0.68% of 320,000 active; AID 2751; in the data active = inhibition above about 43%;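 also: 0% = enzyme with DMSO and 100% = wells lacking enzyme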
GRK2 aptamer HTS = blocks RNA aptamer binding to human GRK2; 0.59% of 330,000 active; AID 488847; P25098; bead flow cytometry, FAM-aptamer displacement from GRK2; inhibition of aptamer binding, % at 10 µM;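 active = inhibition of aptamer binding above 40%, roughly 3 SD of noise, on plates passing a quality check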;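 also: median bead fluorescence of bound FAM aptamer so fluorescent compounds give negative values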
GRK2 inh confirm = confirmation of human GRK2 inhibitors displacing RNA aptamer; shares compounds with GRK2 aptamer HTS; aptamer displacement, % at 10 µM; 4% of 2,000 active; bead-bound GRK2, FAM-aptamer displacement, flow cytometry; AID 504451;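 active = aptamer displacement above 40%, near three times the noise of non-fluorescent compounds, on plates passing quality checks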;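 also: negative values mostly reflect intrinsic compound fluorescence rather than true enhancement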
FAM quench CP1 = quenches fluorescent RNA aptamer, GRK2 hit artifact | 2,000 tested, under 10 active | Carboxyfluorescein RNA aptamer on beads, flow cytometry quenching; hits give low values | fluorescence response (% of DMSO), % at 10 µM | shares compounds with GRK2 aptamer HTS | AID 504580;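 active = compounds that quench the bead-bound fluorescent RNA probe, cutting fluorescence to under half of the solvent control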;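 also: counterscreen run without GRK2 so only probe quenching by compound is measured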
GRK2 CP2 = human GRK2 inhibition confirmation, cherry pick 2. shares compounds with GRK2 aptamer HTS. bead-bound GRK2, FAM-aptamer displacement, flow cytometry. inhibition of aptamer binding, % at 10 µM. 360 tested, under 10 active. AID 504782;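 active = inhibition of aptamer binding above 40%, about triple the noise seen with nonglowing compounds, on plates passing quality control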;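 also: negative values mostly come from compounds that fluoresce themselves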
FAM quench CP2 = aptamer fluorescence quenching in GRK2 counter-screen. shares compounds with GRK2 aptamer HTS. carboxyfluorescein RNA aptamer beads, flow cytometry quenching; hits give low values. fluorescence response vs DMSO, % at 10 µM. 360 tested, under 10 active;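 active = response vs DMSO under 50%, meaning signal dropped by over half, treated as fluorescence quencher; inconclusive = no clear call, values can overlap the other calls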;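 also: labelled aptamer on streptavidin beads without GRK2 as a quench counter-screen; 100% = bead fluorescence of DMSO wells and lower means quenching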
Starred values were filed as active, the others as inactive; i = inactive; ? = inconclusive; . = no result given.

SMILES | Pemphigus Ab inh | VLA-4 inh | JMJD2C inh | PREPL inhibitor | GRK2 aptamer HTS | GRK2 inh confirm | FAM quench CP1 | others
c1ccc(C[n+]2cccc(-c3ccccc3)c2)cc1 | . | 21 | 1 | 3 | 0 | . | .
CCCn1c(CN2CCCCC2CC)nc2c1c(=O)n(C)c(=O)n2C (stereo not drawn) | 95 | 5 | -16 | -3 | 47* | 1 | 100
Cc1ccc(C(=O)C2CC2)cc1C | 95 | . | . | . | . | . | .
O=C(Nc1cccnc1)C1CCCN(S(=O)(=O)c2cccc3nsnc23)C1 (stereo not drawn) | 98 | 0 | -29 | 14 | 0 | . | .
CCCN(C(=O)c1cn(C)c(=O)c2ccccc12)c1ccccc1C | 93 | 16 | -3 | -1 | 0 | -3 | 96
Cc1ccc(NC(=O)CN(C)C(=O)C2COc3ccccc3O2)cc1 (stereo not drawn) | 105 | -9 | 2 | 1 | 0 | . | .
CCOc1ccc(OCCC(=O)OCC(=O)N2CCN(S(=O)(=O)c3ccc(Cl)cc3)CC2)cc1 | 100 | 0 | -10 | 3 | 13 | . | .
Cc1ccc(NC(=O)CN(C)CC(=O)Nc2ccc(N3CCOCC3)cc2)c(C)c1 | 95 | 4 | -24 | 54* | 2 | 1 | 93
N#CC1=C(S)N(c2ccccc2)C(c2ccco2)NC1=O (stereo not drawn) | 102 | -17 | 1 | 4 | 74* | 1 | 101
CC(=O)NCCN1C(=O)S/C(=C\c2cccs2)C1=O | 102 | 12 | 11 | 4 | 79* | -2 | 101
COc1ccc(NC(=O)CCc2nnc3ccc(N4CCC(C)CC4)nn23)cc1 | . | -7 | -8 | 8 | 2 | . | .
Cc1cc2cc(CNC(=O)c3ccc4c(c3)OCO4)ccc2n1C | 93 | -1 | 9 | 43 | 22 | 4 | 94
COc1ccc(NC(=O)N(C)C[C@H]2Oc3ccc(NC(=O)Cn4cnnn4)cc3C(=O)N([C@H](C)CO)C[C@@H]2C)cc1 | 106 | 8 | 10 | -1 | 0 | . | .
CC1(C)CC2(CCO1)N1CC3(C)CN2CC(C)(C1)C3O (stereo not drawn) | 95 | 5 | -1 | -1 | 6 | . | .
CC(C)(C)OC(=O)N1CCC(c2cc(=O)n3[nH]c(-c4ccc(Cl)cc4)cc3n2)CC1 | 100 | -1 | -7 | 0 | 88* | -26 | 94
CC(C)c1ccc(/C=N/n2c(-c3ccccc3)n[nH]c2=S)cc1 | 104 | 13 | -8 | 5 | . | . | .
CCC(C)(C)NC(=O)CN(Cc1cccs1)C(=O)C(=O)Nc1ccc2c(c1)OCCO2 | 106 | 3 | -7 | 6 | 74* | 2 | 88
COc1ccccc1C(=O)N1CCN(Cc2nc(CC3CC3)no2)CC1 | 104 | 4 | 0 | 11 | 4 | . | .
O=C(COc1cc2oc(=O)c3c(c2cc1Cl)CCC3)Nc1ccccn1 | 73 | 25 | -28 | 0 | 0 | . | .
CCCn1cc(S(=O)(=O)c2ccccc2)c(=O)c2cc(F)c(N3CCN(C)CC3)cc21 | 96 | -3 | -2 | 2 | 1 | . | .
Cc1ccc(S(=O)(=O)N2CCN(C(=O)COC(=O)CCOc3ccccc3)CC2)c(C)c1 | . | 14 | -1 | 18 | 63* | -3 | 100
O=C(CCS(=O)(=O)c1ccc2c(c1)NC(=O)CS2)NCCc1ccccc1 | 102 | -13 | -1 | 8 | 0 | . | . | GRK2 CP2=7;FAM quench CP2=99
O=C(c1ccco1)N1CCN(Cc2nc3cc(Cl)ccc3c(=O)[nH]2)CC1 | 92 | 17 | 2 | -3 | 4 | . | . | GRK2 CP2=-9;FAM quench CP2=102
CCOc1ccc(CC(=O)NCc2ccc3c(c2)cc(C)n3C)cc1 | 103 | -10 | -12 | 15 | 0 | -3 | 100
CCNC(=S)/C(=C(/[O-])c1ccc([N+](=O)[O-])cc1)[n+]1ccccc1 | 87 | -2 | 7 | 7 | 7 | . | .
SMILES | Pemphigus Ab inh | VLA-4 inh | JMJD2C inh | PREPL inhibitor | GRK2 aptamer HTS | GRK2 inh confirm | FAM quench CP1 | others
COc1cccc(NC(=O)C(C)NS(=O)(=O)c2ccc(Br)cc2)c1 (stereo not drawn) | 100 | 13 | -3 | -2 | 41* | . | . | GRK2 CP2=-10;FAM quench CP2=99
O=C(NC(C1CC1)C1CC1)C1CCC(=O)N(CCCN2CCCC2=O)C1 (stereo not drawn) | 103 | -5 | 1 | 1 | 0 | . | .
COC(=O)c1nn(-c2ccccc2)c(Sc2ccc(OC)cc2)c1/C=N/O | 109 | -102 | -11 | -2 | 0 | . | .
CC(=O)c1cccc(NC(=O)CSCc2ccccc2)c1 | 99 | 18 | 7 | -14 | 43* | -2 | 99
CCCN1CCN(CCCNC(=O)C(CC)n2nc(C)c3sc4ccccc4c3c2=O)CC1 (stereo not drawn) | 95 | 4 | -2 | 12 | 62* | -2 | 96
COc1ccc(S(=O)(=O)CCC(=O)Nc2cc(C)ccc2OC)cc1 | 104 | 2 | -13 | 1 | 0 | . | . | GRK2 CP2=-29;FAM quench CP2=104
Cc1ccc(OCCNC(=O)CCc2ccccc2)cc1C | 104 | 3 | -8 | -15 | 79* | 2 | 98
COc1ccc(N(C)C(=O)CCS(=O)(=O)c2cccc3nonc23)c(OC)c1 | 104 | 9 | 3 | 8 | 0 | . | . | GRK2 CP2=-21;FAM quench CP2=101
CC1(C)COC(c2cccc(C3=NC(C)(C)CO3)n2)=N1 | 100 | 17 | -3 | -3 | 0 | . | .
CCNc1ccc(S(=O)(=O)N(C)C)cc1[N+](=O)[O-] | 95 | 8 | 1 | -3 | 66* | -3 | 97
O=C(/C=C/c1ccco1)Nc1ccc(-c2nc3ccccc3[nH]2)cc1 | 92 | 17 | 6 | -7 | 49* | -1 | 124
CC1=CC(=C(C#N)C#N)C=C(C)N1CCN1CCN(C(=O)Nc2ccc(Cl)c(Cl)c2)CC1 | 116 | 13 | -7 | 5 | 0 | . | .
COc1cccc(C(=O)Nc2cccc(-c3ccc(N4CCOCC4)nn3)c2)c1OC | 108 | 5 | 1 | 7 | 0 | 0 | 104
OCC1(CO)COC(/C=C/c2ccccc2)=N1 | 97 | 3 | -5 | 0 | 2 | . | .
CC12CCC(C(=O)N(NC(=O)c3cc(Cl)ccc3O)C1=O)C2(C)C (stereo not drawn) | 115 | 14 | 4 | 7 | 3 | . | .

Source: PubChem
